Laboratory results: PubChem BioAssay (NCATS)
Records with an inconclusive call do not appear. Active and inactive are the calls of the source. The call rests on the fitted dose curve; in most records, active means well fitted curve in the direction sought with a large enough effect; inconclusive means small, poorly fitted or top-dose-only effect, or another doubt; inactive means no such curve, though single readings can be large; an effect the other way counts as inactive or inconclusive.

Legend:
[1] = OV-KATE Cancer Cell Toxicity qHTS against the NCATS CANVASS Library (AID 1347345)
Description: Natural products and their derivatives continue to be wellsprings of nascent therapeutic potential. However, many laboratories have limited resources for biological evaluation, leaving their previously isolated or synthesized compounds largely or completely untested. To address this issue, the Canvass library of natural products was assembled (https://tripod.nih.gov/canvass), in collaboration with academic and industry researchers, for quantitative high-throughput screening (qHTS) across a diverse set of cell-based and biochemical assays. The pure (>85% purity by liquid chromatography/mass spectrometry [LC/MS]) Canvass library of 346 natural products were submitted by 45 academic laboratories and companies around the world. […] The library was formatted into 1536-well plates and evaluated in 50 qHTS (in an 11-pnt concentration series) bioassays with broad scope of disease-relevant mechanisms. The resulting data set from 50 different assays was then systematically analyzed to identify overall trends and specific natural products with interesting biological activities. […]
Cancer Cell Toxicity protocol for cell lines COV-362, OV-KATE, OV-SAHO, UWB1.289, UWB1.289-WTBRCA1, HEK-293, HPAF-II, Panc-1005, SW1088, or U-118MG. […] Luminescence signal was acquired via the ViewLux plate reader (PerkinElmer) using a clear filter, 2 second exposure and 2x binning settings.

[2] = HPAF-II Cancer Cell Toxicity qHTS against the NCATS CANVASS Library (AID 1347346); further: nearly all actives have a fitted effect of over 55% in size
Method in brief: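 Cytotoxicity in HPAF-II pancreatic cancer cells: 72 h treatment across 11 concentrations, ATP-based CellTiter-Glo luminescence endpoint.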

[3] = UWB1.289 Cancer Cell Toxicity qHTS against the NCATS CANVASS Library (AID 1347347); further: nearly all actives have a fitted effect of over 60% in size
Method in brief: (§1)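 Viability was assessed by adding CellTiter-Glo reagent to treated cultures and reading luminescence after 15min at room temperature. Treatment lasted 72 h at 37 degrees C/5% CO2, using an 11-point series on 1000 cells/well.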

[4] = OV-SAHO Cancer Cell Toxicity qHTS against the NCATS CANVASS Library (AID 1347348); further: nearly all actives have a fitted effect of over 55% in size
Method in brief: as §1

[5] = Panc-1005 Cancer Cell Toxicity qHTS against the NCATS CANVASS Library (AID 1347349); further: nearly all actives have a fitted effect of over 60% in size
Method in brief: as §1

[6] = U-118MG Cancer Cell Toxicity qHTS against the NCATS CANVASS Library (AID 1347351)
Method in brief: as §1

[7] = UWB1.289-WTBRCA1 Cancer Cell Toxicity qHTS against the NCATS CANVASS Library (AID 1347354); settings: UWB1.289-WTBRCA1 viability, CellTiter-Glo luminescence, 72 h; at 76 µM (top of the series)
Method in brief: (§2)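 qHTS cytotoxicity: compounds tested in 11 concentrations on 1000 seeded cells per well over 72 h; bortezomib served as control; signal from CellTiter-Glo luminescence.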

[8] = HEK-293 Cancer Cell Toxicity qHTS against the NCATS CANVASS Library (AID 1347355); further: nearly all actives have a fitted effect of over 65% in size
Method in brief: as §2

[9] = HPAF-II 24hr Apoptosis Induction qHTS against the NCATS CANVASS Library (AID 1347356)
Method in brief: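 Apoptosis induction in HPAF-II pancreatic cancer cells is measured as caspase-3/7 luminescence after a 24-hour exposure to compounds.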

[10] = HEK293 18hr Apoptosis Induction qHTS against the NCATS CANVASS Library (AID 1347357)
Method in brief: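 HEK293 cells (500/well, DMEM + 10% FBS) treated with an 11-point series for 18 h at 37 degrees C. Caspase-3/7 activity read by Caspase-Glo luminescence after 15 min at room temperature.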

Measured: outcome

NCCc1ccc(O)cc1
inactive: all assays above
